# Measured values published in the OligoGym collection.
# Target: PHF20
# Assay: pooled miR-30 sensor sort-seq; sequence = guide strand
# Settings: shRNA
# Also: reference of the scale not given here.
row,Sequence,sensor-assay potency score (higher = more potent)
1,TTCCTTGTCTTCCTTCTCGTTC,-0.88
2,TTAATGGGACTTCACATCCTTT,-1.47
3,TTAACTTTCCTTCTTTATCAGG,-0.815
4,TTTTAAACAGTCCACAACTTTG,-1.74
5,TTTGTTACTTCCACAGTCGAAA,-0.866
6,TAAACTTCTCTCGTTTATCAGG,-1.02
7,TTCTCAATGGAGTCCATCCTGT,-0.423
8,TAAACTTATGGTCTAGGTCGAC,-0.7
9,TTGTGTGAGGACCCACACCTGG,-1.15
10,TTGAATTTACAACTGTCTCCAA,0.401
11,TTGACAGTCTGAACTACTCCAT,-0.0489
12,TGACAGTCTGAACTACTCCATC,-1.04

# Target: PHF23
# Assay: as above
# Settings: shRNA
row,Sequence,sensor-assay potency score (higher = more potent)
1,TTCAGAGTCTGTATCACTGGGG,0.423
2,TATGCCAAAACAAAACTGCAGA,-0.479
3,TACCATGATGTCCTCGTCCATG,-1.2
4,TAACTTCCGCTTCTTGCTCTTC,-0.863
5,TTTTATAGACAACTGTCCCATT,-0.805
6,TTCTCTTGGATGACTTTGCTTT,-0.308
7,TTGCCATCTCTTCTTCTTCTTC,-0.747
8,TTAACTTCCGCTTCTTGCTCTT,0.475
9,TTCTTGCTCTTCTTGATTCGAG,-0.558
